The values below come from PubChem BioAssay.

Test [1] in a line: compounds binding Alexa647 anti-His antibody – biochemical, small-molecule microarray, 635 nm fluorescence, artefact control for SMM control protein annotation, primary screen (AID 1128).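 Further: score merges feature fluorescence with signal-to-noise for each printed compound spot.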 As to conditions: higher = more signal.
The test system of test [2] is Human papillomavirus type 1a E7 protein (residues 1-88). The experiment in a line: HPV1a E7 small-molecule binders, primary screen, biochemical, small-molecule microarray, residues 1-88, 635 nm (AID 1129). The following applies: small-molecule microarray binding, fluorescence 635 nm; higher = more signal.
Test [3] deals with Focal adhesion kinase 1 (Homo sapiens) (UniProt Q05397). Description: PTK2 protein binding on printed compound slides – biochemical, small-molecule microarray, 635/667 nm fluorescence, BSA, DTT, primary screen (AID 1130).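 Further: composite of spot emission at 667 nm and signal to noise over triplicate slides.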 The following applies: 635 nm fluorescence, higher = more signal.
In test [4] the test system is Fibrinogen (Alexa647-labelled). Description: Alexa647-fibrinogen binding to printed small molecules – biochemical, small-molecule microarray, 635/667 nm fluorescence, artefact control for SMM control-protein annotation, profiling panel (AID 1131).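 Further: z-score merges 667 nm fluorescence with per-spot signal-to-noise over triplicate slides.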 The following applies: fibrinogen-A647 binding fluorescence, higher = more signal.
Test [5] has as its target Follistatin (Homo sapiens) (UniProt P19883). Description: FST protein binding to printed compounds – biochemical, small-molecule microarray, 635/667 nm fluorescence, primary screen (AID 1132). As to conditions: 635 nm fluorescence, higher = more signal.
Test [6] concerns the target Fibroblast growth factor 2 (Homo sapiens) (UniProt P09038). The experiment in a line: basic fibroblast growth factor binding to printed compounds – biochemical, small-molecule microarray, 635/667 nm fluorescence, primary screen (AID 1133). As to conditions: FGF2, fluorescence 635/667, higher = more signal.
Test [7] is described as follows: JC-1 mitochondrial potential readout, lung cancer cells – cell-based, A549, JC-1 fluorescence, basal, 24 h, 100 nL, profiling panel (AID 1138).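 Further: A549 lung adenocarcinoma cells under basal conditions with no added stimulus; test concentration not given here.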 The following applies: higher = more signal.
For another test, the system named is Lefty1. The experiment in a line: Lefty1 protein binding to printed compounds – biochemical, small-molecule microarray, 635/667 nm fluorescence, primary screen (AID 1139). The following applies: fluorescence 635/667, higher = more signal.
The test system of test [8] is wheat germ agglutinin (Triticum aestivum), Alexa647-labelled. Description: Alexa647-WGA lectin binding to printed small molecules – biochemical, small-molecule microarray, 635/667 nm fluorescence, artefact control for SMM control-protein annotation, profiling panel (AID 1140).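 Further: score merges 667 nm feature emission with signal to noise over triplicate slides.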 The following applies: WGA-A647 binding, 635 nm fluorescence, higher = more signal.
Test [9] addresses Luciferin 4-monooxygenase (Photinus pyralis) (UniProt P08659). The experiment in a line: inhibition of purified Photinus pyralis luciferase – biochemical, luminescence, purified enzyme, 2006 set, primary screen (AID 1141).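 Further: cell-free assay with purified firefly luciferase at 100 ng per well in PBS; test concentration not given here.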 The following applies: purified firefly luciferase, SteadyGlo luminescence, 30 min; higher = more signal, called active from +8 up or from −8 down.
The subject of test [10] is Wnt5a (protein binding on small-molecule microarray). Description: small molecules binding Wnt5a protein – biophysical, small-molecule microarray, 635/667 nm fluorescence, primary screen (AID 1142).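 Further: fluorescence read at 667 nm with signal to noise per printed feature.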 The following applies: 635 nm fluorescence, higher = more signal.
Test [11] can be described thus: ATP-based viability of Huh7 replicon cells – cell-based, CellTiter-Glo luminescence, basal, 48 h, cytotoxicity control for HCV replication inhibitor project, primary screen (AID 1143).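 Further: Huh7 hepatoma cells carrying a hepatitis C replication reporter with no stimulus; test concentration not given here.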 The following applies: higher = more signal, called active from +8 up or from −8 down.
Test [12] in a line: Pseudomonas biofilm growth suppression – PAO1 strain, BacTiter-Glo luminescence, LB-PBS, primary screen (AID 1144). As to conditions: P. aeruginosa PAO1 biofilm, 12 h, higher = more signal.
The nature of test [13]: basal CRE-LacZ reporter activity in PC12 – cell-based, unstimulated, primary screen (AID 1145). The following applies: no forskolin, luminescence, 4.5 h, higher = more signal, called active from +8 up or from −8 down.
The nature of test [14]: forskolin-driven CRE-LacZ activity in PC12 – cell-based, CRE-LacZ reporter, forskolin-stimulated, primary screen (AID 1146).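 Further: PC12 cells with 6xCRE LacZ reporter stimulated by forskolin 10 µM; beta-galactosidase reporter signal reflecting CREB driven transcription.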 The following applies: luminescence, 4.5 h, higher = more signal, called active from +8 up or from −8 down.
Test [15] addresses Streptavidin (Streptomyces avidinii) (UniProt P22629). The experiment in a line: compounds binding control protein streptavidin – biophysical, small-molecule microarray, 635/667 nm fluorescence, artefact control for SMM compound annotation, primary screen (AID 1147).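 Further: signal reflects streptavidin binding to arrayed compounds as a control protein.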 As to conditions: higher = more signal.
Test [16] in a line: probe aInhba binding on compound microarray – biochemical, small-molecule microarray, 635/667 nm fluorescence, primary screen (AID 1148).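 Further: score merges 667nm spot fluorescence with signal-to-noise for antibody binding to printed compounds.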 As to conditions: higher = more signal.
The target of test [17] is Torsin-1A (Homo sapiens) (UniProt O14656). The experiment in a line: TOR1A wild-type binding on microarray – cell lysate, small-molecule microarray, lysate, 635/667 nm, primary screen (AID 1149). The following applies: COS7 hTOR1A-WT lysate, 635 nm fluorescence, higher = more signal.
The target is the same in test [18]. Description: torsin A mutant lysate binding on microarrays – cell lysate, small-molecule microarray, COS7 lysate, 635/667 nm fluorescence, primary screen (AID 1150).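 Further: score pools 667 nm emission and signal to noise measuring lysate protein binding.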 The following applies: COS7 hTOR1A mutant lysate, 635 nm fluorescence, higher = more signal.
Test [19] relates to Sonic hedgehog protein (Shh). The experiment in a line: Sonic hedgehog microarray binding compounds – biochemical, small-molecule microarray, 635/667 nm fluorescence, primary screen (AID 1151).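 Further: Shh protein binding to compounds spotted on small-molecule microarray slides; score combines spot fluorescence intensity with signal-to-noise across triplicate slides.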 As to conditions: 635 nm fluorescence, higher = more signal.

The source made the active and inactive calls. Unless noted, how the calls were made is not given here.

Chain of Focal adhesion kinase 1 (Homo sapiens) (Q05397 whole entry, looked up): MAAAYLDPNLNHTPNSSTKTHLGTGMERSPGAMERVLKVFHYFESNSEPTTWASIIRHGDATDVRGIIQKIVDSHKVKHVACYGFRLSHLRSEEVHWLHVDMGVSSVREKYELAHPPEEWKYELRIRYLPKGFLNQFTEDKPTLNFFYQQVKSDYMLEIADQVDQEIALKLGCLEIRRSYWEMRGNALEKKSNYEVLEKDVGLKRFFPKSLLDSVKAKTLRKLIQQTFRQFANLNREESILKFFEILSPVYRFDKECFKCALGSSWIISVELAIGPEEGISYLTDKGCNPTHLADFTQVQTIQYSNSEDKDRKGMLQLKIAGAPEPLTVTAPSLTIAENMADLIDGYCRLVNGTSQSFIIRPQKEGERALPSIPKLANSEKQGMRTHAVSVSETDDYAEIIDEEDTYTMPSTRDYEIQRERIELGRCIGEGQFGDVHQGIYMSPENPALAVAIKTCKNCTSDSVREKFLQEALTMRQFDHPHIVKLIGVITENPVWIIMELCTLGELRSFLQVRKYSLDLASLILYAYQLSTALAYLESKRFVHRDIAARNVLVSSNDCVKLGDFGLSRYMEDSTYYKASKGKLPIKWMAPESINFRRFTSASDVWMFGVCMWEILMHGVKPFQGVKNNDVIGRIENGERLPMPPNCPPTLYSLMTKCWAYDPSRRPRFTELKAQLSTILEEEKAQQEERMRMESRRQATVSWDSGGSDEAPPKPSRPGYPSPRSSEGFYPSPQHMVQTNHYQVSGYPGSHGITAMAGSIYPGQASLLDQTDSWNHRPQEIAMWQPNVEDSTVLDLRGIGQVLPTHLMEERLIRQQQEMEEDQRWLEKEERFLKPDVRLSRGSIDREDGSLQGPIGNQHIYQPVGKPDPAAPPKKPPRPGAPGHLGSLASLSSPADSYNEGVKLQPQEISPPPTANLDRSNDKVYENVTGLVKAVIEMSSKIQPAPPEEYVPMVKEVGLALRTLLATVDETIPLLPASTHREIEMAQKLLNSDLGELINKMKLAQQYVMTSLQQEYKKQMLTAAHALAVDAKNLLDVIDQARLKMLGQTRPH
Chain of Torsin-1A (Homo sapiens) (O14656 whole entry, looked up): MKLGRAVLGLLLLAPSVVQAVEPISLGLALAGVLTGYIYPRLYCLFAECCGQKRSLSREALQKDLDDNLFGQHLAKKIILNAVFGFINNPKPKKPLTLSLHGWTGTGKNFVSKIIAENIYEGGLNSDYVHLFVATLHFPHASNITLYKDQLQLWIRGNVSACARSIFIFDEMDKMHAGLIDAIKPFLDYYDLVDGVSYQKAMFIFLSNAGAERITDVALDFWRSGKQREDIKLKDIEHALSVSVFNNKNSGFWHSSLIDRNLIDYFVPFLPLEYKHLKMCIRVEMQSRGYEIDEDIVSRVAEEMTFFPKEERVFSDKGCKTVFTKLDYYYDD
Chain of Fibroblast growth factor 2 (Homo sapiens) (P09038 whole entry, looked up): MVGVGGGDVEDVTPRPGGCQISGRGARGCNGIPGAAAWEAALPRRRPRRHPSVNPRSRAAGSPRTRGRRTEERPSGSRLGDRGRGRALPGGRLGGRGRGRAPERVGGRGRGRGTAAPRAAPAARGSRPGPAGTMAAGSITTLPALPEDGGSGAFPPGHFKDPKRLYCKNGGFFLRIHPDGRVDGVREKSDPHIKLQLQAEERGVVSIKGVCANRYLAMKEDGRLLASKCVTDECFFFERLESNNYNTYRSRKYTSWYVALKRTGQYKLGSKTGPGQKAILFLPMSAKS
Chain of Luciferin 4-monooxygenase (Photinus pyralis) (P08659 whole entry, looked up): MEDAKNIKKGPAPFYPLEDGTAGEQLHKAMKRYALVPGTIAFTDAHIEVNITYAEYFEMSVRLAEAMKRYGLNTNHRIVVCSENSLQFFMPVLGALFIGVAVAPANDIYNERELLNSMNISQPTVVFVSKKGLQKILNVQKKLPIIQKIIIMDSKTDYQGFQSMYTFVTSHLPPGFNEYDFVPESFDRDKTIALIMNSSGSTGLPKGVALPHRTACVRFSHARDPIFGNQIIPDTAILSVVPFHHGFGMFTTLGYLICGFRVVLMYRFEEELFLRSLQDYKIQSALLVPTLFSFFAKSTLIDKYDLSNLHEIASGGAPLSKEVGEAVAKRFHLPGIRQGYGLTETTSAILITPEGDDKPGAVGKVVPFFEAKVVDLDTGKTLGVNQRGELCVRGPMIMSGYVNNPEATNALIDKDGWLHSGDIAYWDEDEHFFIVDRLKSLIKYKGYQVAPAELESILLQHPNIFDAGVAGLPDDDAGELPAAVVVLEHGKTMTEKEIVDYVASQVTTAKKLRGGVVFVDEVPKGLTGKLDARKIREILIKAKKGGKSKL
Chain of Follistatin (Homo sapiens) (P19883 whole entry, looked up): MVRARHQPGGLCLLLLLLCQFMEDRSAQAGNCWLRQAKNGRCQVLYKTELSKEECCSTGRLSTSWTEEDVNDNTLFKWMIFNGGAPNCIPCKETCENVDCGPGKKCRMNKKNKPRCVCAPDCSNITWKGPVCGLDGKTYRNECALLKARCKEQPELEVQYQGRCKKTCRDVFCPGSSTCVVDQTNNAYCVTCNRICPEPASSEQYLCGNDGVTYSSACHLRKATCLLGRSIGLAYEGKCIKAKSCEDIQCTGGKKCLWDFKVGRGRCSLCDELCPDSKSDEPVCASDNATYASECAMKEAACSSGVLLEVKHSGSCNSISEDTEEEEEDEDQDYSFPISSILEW
Chain of Streptavidin (Streptomyces avidinii) (P22629 whole entry, looked up): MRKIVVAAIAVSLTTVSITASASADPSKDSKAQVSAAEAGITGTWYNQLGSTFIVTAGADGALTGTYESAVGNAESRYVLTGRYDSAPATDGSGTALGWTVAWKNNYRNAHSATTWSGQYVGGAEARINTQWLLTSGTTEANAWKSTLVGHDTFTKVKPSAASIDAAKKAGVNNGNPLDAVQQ

Consider `O=C1N(Cc2ccccc2)Cc2ccccc2[C@@H]2OC(c3ccc(OCCCO)cc3)=N[C@]12CCS(=O)(=O)c1ccccc1`, for which the composite z-score was 0.624 in test [1]; 1.19 in test [2]; 0.389 in test [3]; 0.768 in test [4]; 0.953 in test [5]; 1.4 in test [6]. Also, the composite z-score is -0.0333 with Lefty1; 1.04 in [8]; 0.534 in test [10]; 0.379 in test [15]; 0.0742 in [16]; 0.529 with Torsin-1A (Homo sapiens) [17]. The composite z-score worked out at 0.489 with Torsin-1A (Homo sapiens) [18] and 1.42 in test [19]. The z-score was -0.461 in [7]; -0.929 (inactive) in [9]; -2.33 (inactive) in test [11]; 0.245 (inactive) in test [12]; 3.78 (inactive) in test [13]; -0.832 (inactive) in [14].

As to `COCCOC(=O)N1C(=O)[C@@]2(c3cc(C#Cc4ccc(OC)cc4)ccc31)[C@H](c1ccc(O)cc1)N1[C@H](c3ccccc3)[C@H](c3ccccc3)OC(=O)[C@H]1[C@@H]2C(=O)N1CCCCCCC1`, the composite z-score in [1] is -1.01; in [2] it was 1.11; in test [3] it was 0.415; in test [4], 0.377; in test [5], 1.25; in test [6] it was 0.408. For the same compound, the composite z-score was 0.391 with Lefty1; 0.484 in [8]; 0.608 in test [10]; 1.25 in test [15]; 1.12 in [16]; -0.0107 with Torsin-1A (Homo sapiens) [17]. In addition, the composite z-score was found to be 0.913 with Torsin-1A (Homo sapiens) [18] and 0.379 in [19]. For the same compound, the z-score in test [7] was -0.421; in test [9], -0.564 (inactive); in [11], -0.86 (inactive); in test [12], -0.144 (inactive); in test [13] it was 0.0653 (inactive); in test [14], 0.895 (inactive).

Take `COc1ccc([Si](C)(C)[C@@H]2[C@@H](CC(=O)N3Cc4ccccc4C[C@H]3CO)O[C@]3(C(=O)N(Cc4cccc(N5C(=O)c6cccc7cccc5c67)c4)c4ccccc43)[C@H]2C)cc1`: the composite z-score was determined as 0.846 in test [1]; 0.956 in test [2]; 0.434 in [3]; 0.883 in test [4]; 1.35 in test [5]; 1.62 in test [6]. The composite z-score in the test with Lefty1 was 0.937; in test [8] it was 0.423; in [10], 0.51; in test [15], 0.211; in [16] it was 0.0091; with Torsin-1A (Homo sapiens) [17], 0.786. Besides, the results for the composite z-score (with Torsin-1A (Homo sapiens) [18]; in test [19]) were 0.535 and 1.19, respectively. Moreover, the z-score in test [7] was 0.129; in test [9] it was -0.347 (inactive); in test [11], -4.1 (inactive); in [12] it was -0.194 (inactive); in test [13] it was 0.861 (inactive); in test [14], 0.838 (inactive).

For `CN1C(=O)C2C=CC(C(O)COCc3ccccc3)N(N(c3ccccc3)c3ccccc3)C2C1=O` (stereo not given), the composite z-score in test [1] is 0.087; in test [2] it was 1.19; in test [3], 0.75; in test [4], 0.56; in test [5], 0.265; in [6], -0.483. The composite z-score was found to be 0.216 in the test on Lefty1; 0.508 in test [8]; 0.124 in test [10]; 0.369 in test [15]; 0.0464 in test [16]; 0.346 with Torsin-1A (Homo sapiens) [17]. Moreover, the composite z-score with Torsin-1A (Homo sapiens) [18] is 0.231; in test [19], -0.386. Also, the z-score was 1.12 in test [7]; -1.06 (inactive) in [9]; -0.423 (inactive) in test [11]; -0.761 (inactive) in test [12]; -0.326 (inactive) in [13]; -0.637 (inactive) in test [14].

With `COCCCNC(=O)[C@@]1(Sc2ccc(C)cc2)CC(=O)N(C2CCCCC2)[C@@H]1c1ccc(CO)cc1`, the composite z-score in test [1] was 0.624; in test [2] it was -0.454; in test [3], 0.647; in test [4] it was -1.08; in test [5] it was -0.441; in test [6], -0.511. In addition, the composite z-score in the test on Lefty1 is -1.63; in test [8], -0.361; in test [10], 0.0421; in [15] it was -0.749; in test [16] it was -0.154; with Torsin-1A (Homo sapiens) [17], -1.51. Besides, the composite z-score is -0.424 in the test with Torsin-1A (Homo sapiens) [18] and -0.911 in test [19]. Moreover, the z-score is -0.227 in test [7]; 0.545 (inactive) in [9]; -0.0515 (inactive) in [11]; -0.319 (inactive) in test [12]; 0.118 (inactive) in test [13]; 1.7 (inactive) in [14].
